Measured values taken from ChEMBL document CHEMBL1961873, “Compounds: GSK PKIS; Assays: Nanosyn kinase panel” (2012).

Tests used:
[1] = target: Dual specificity protein kinase TTK (Homo sapiens) (UniProt P33981); conditions: at 0.1 µM
[2] = test system: Receptor-type tyrosine-protein kinase FLT3 (Homo sapiens), P36888 [D835Y]; conditions: at 1 µM
[3] = target: Vascular endothelial growth factor receptor 3 (Homo sapiens) (UniProt P35916); conditions: at 0.1 µM
[4] = target: Vascular endothelial growth factor receptor 3 (Homo sapiens) (UniProt P35916); conditions: at 1 µM
[5] = target: Macrophage colony-stimulating factor 1 receptor (Homo sapiens) (UniProt P07333); conditions: at 0.1 µM
[6] = target: Macrophage colony-stimulating factor 1 receptor (Homo sapiens) (UniProt P07333); conditions: at 1 µM
[7] = target: Tyrosine-protein kinase Fyn (Homo sapiens) (UniProt P06241); conditions: at 0.1 µM
[8] = target: Tyrosine-protein kinase Fyn (Homo sapiens) (UniProt P06241); conditions: at 1 µM
[9] = target: Tyrosine-protein kinase HCK (Homo sapiens) (UniProt P08631); conditions: at 0.1 µM
[10] = target: Tyrosine-protein kinase HCK (Homo sapiens) (UniProt P08631); conditions: at 1 µM
[11] = target: Insulin-like growth factor 1 receptor (Homo sapiens) (UniProt P08069); conditions: at 0.1 µM
[12] = target: Insulin-like growth factor 1 receptor (Homo sapiens) (UniProt P08069); conditions: at 1 µM
[13] = target: Insulin receptor (Homo sapiens) (UniProt P06213); conditions: at 0.1 µM
Insulin receptor (Homo sapiens), sequence (P06213 28-758 limits assumed): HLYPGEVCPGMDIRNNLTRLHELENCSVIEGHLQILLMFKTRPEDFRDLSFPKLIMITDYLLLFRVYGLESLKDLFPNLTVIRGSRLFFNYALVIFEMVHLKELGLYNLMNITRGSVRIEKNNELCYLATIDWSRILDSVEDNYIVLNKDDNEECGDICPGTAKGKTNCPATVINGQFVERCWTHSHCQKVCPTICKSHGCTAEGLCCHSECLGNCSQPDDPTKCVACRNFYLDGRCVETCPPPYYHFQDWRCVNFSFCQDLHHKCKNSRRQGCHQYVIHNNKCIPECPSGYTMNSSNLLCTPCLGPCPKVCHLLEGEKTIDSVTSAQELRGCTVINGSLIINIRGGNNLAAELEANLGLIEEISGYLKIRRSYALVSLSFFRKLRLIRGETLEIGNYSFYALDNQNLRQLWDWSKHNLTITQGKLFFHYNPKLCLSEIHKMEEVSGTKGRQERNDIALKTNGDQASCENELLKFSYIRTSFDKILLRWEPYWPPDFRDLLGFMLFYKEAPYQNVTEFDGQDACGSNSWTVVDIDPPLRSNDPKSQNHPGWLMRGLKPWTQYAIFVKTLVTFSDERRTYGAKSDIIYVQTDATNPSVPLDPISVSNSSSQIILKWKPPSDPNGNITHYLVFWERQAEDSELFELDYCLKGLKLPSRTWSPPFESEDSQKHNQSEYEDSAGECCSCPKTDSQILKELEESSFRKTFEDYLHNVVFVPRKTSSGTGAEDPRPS
Insulin receptor (Homo sapiens), sequence (P06213 763-1382 limits assumed): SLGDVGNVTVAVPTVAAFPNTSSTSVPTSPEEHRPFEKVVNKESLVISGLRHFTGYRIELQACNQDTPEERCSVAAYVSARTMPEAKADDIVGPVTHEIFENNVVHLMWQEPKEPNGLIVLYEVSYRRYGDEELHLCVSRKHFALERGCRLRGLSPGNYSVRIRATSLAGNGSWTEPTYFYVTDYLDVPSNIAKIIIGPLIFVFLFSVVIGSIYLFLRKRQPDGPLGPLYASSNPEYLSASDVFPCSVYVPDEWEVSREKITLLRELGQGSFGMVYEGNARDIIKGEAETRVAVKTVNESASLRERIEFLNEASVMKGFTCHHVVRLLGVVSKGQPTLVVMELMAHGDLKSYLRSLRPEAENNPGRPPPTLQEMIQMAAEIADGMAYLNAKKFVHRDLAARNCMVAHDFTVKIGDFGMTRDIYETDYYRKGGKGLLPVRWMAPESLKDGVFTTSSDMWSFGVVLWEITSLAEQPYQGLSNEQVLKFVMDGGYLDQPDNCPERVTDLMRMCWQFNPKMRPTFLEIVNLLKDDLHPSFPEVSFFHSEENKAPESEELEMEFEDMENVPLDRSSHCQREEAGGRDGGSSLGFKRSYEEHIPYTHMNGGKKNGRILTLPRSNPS

[14] = target: Insulin receptor (Homo sapiens) (UniProt P06213); conditions: at 1 µM
[15] = target: Insulin receptor-related protein (Homo sapiens) (UniProt P14616); conditions: at 0.1 µM
[16] = target: Insulin receptor-related protein (Homo sapiens) (UniProt P14616); conditions: at 1 µM
[17] = target: Tyrosine-protein kinase ITK/TSK (Homo sapiens) (UniProt Q08881); conditions: at 0.1 µM
[18] = target: Tyrosine-protein kinase ITK/TSK (Homo sapiens) (UniProt Q08881); conditions: at 1 µM
[19] = target: Tyrosine-protein kinase JAK1 (Homo sapiens) (UniProt P23458); conditions: at 0.1 µM
Tyrosine-protein kinase JAK1 (Homo sapiens), sequence (P23458 whole entry): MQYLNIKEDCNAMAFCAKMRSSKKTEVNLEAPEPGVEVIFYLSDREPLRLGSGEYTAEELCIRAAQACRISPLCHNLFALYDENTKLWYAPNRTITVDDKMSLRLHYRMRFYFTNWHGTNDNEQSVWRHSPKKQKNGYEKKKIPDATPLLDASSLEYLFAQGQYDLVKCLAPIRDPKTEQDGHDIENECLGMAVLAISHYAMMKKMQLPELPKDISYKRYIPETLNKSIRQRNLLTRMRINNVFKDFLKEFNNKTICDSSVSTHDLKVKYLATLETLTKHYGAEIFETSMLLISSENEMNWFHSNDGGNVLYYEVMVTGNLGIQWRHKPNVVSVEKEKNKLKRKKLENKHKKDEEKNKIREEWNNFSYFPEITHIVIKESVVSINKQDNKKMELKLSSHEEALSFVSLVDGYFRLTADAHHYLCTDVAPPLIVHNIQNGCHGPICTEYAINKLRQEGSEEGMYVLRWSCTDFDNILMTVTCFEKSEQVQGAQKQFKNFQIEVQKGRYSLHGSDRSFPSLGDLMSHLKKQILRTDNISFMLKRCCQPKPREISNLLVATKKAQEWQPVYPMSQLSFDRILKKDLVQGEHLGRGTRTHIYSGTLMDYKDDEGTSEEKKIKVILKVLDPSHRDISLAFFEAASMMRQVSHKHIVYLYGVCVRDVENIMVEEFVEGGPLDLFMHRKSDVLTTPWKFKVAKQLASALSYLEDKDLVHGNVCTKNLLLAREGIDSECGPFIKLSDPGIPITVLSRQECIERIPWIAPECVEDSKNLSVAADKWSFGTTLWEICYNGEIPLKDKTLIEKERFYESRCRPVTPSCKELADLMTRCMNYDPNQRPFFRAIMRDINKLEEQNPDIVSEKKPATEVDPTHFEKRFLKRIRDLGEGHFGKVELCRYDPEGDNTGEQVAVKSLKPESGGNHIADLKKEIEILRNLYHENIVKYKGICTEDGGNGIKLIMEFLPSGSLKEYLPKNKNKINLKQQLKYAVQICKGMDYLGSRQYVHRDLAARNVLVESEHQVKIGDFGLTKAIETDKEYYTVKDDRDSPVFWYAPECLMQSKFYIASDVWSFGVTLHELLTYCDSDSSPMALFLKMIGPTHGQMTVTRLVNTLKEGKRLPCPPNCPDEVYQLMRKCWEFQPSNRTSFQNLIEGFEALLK

[20] = target: Tyrosine-protein kinase JAK1 (Homo sapiens) (UniProt P23458); conditions: at 1 µM
[21] = target: Tyrosine-protein kinase JAK2 (Homo sapiens) (UniProt O60674); conditions: at 0.1 µM
[22] = target: Tyrosine-protein kinase JAK2 (Homo sapiens) (UniProt O60674); conditions: at 1 µM
[23] = target: Tyrosine-protein kinase JAK3 (Homo sapiens) (UniProt P52333); conditions: at 0.1 µM
[24] = target: Tyrosine-protein kinase JAK3 (Homo sapiens) (UniProt P52333); conditions: at 1 µM
[25] = target: Vascular endothelial growth factor receptor 2 (Homo sapiens) (UniProt P35968); conditions: at 0.1 µM
[26] = target: Vascular endothelial growth factor receptor 2 (Homo sapiens) (UniProt P35968); conditions: at 1 µM
[27] = target: Mast/stem cell growth factor receptor Kit (Homo sapiens) (UniProt P10721); conditions: at 0.1 µM
[28] = target: Mast/stem cell growth factor receptor Kit (Homo sapiens) (UniProt P10721); conditions: at 1 µM
[29] = test system: Mast/stem cell growth factor receptor Kit (Homo sapiens), P10721 [D816V]; conditions: at 0.1 µM
[30] = test system: Mast/stem cell growth factor receptor Kit (Homo sapiens), P10721 [D816V]; conditions: at 1 µM
[31] = test system: Mast/stem cell growth factor receptor Kit (Homo sapiens), P10721 [T670I]; conditions: at 0.1 µM
[32] = test system: Mast/stem cell growth factor receptor Kit (Homo sapiens), P10721 [T670I]; conditions: at 1 µM
[33] = test system: Mast/stem cell growth factor receptor Kit (Homo sapiens), P10721 [V560G]; conditions: at 0.1 µM
[34] = test system: Mast/stem cell growth factor receptor Kit (Homo sapiens), P10721 [V560G]; conditions: at 1 µM
[35] = target: Tyrosine-protein kinase Lck (Homo sapiens) (UniProt P06239); conditions: at 0.1 µM
[36] = target: Tyrosine-protein kinase Lck (Homo sapiens) (UniProt P06239); conditions: at 1 µM
[37] = target: Leukocyte tyrosine kinase receptor (Homo sapiens) (UniProt P29376); conditions: at 0.1 µM
[38] = target: Leukocyte tyrosine kinase receptor (Homo sapiens) (UniProt P29376); conditions: at 1 µM
[39] = target: Tyrosine-protein kinase Lyn (Homo sapiens) (UniProt P07948); conditions: at 0.1 µM
Tyrosine-protein kinase Lyn (Homo sapiens), sequence (P07948 2-512 limits assumed): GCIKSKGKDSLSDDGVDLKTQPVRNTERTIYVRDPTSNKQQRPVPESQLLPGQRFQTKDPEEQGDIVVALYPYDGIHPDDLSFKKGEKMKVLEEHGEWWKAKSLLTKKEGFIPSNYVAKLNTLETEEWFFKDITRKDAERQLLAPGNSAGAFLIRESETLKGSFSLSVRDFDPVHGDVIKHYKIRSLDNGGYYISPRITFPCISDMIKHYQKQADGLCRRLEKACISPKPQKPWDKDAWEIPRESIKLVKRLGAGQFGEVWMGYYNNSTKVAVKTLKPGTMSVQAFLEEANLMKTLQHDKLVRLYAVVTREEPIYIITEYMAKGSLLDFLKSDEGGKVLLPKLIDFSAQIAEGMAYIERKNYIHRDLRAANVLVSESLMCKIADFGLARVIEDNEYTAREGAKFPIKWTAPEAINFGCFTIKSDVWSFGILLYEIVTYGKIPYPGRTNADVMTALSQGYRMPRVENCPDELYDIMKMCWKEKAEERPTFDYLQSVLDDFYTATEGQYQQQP

[40] = target: Tyrosine-protein kinase Lyn (Homo sapiens) (UniProt P07948); conditions: at 1 µM
[41] = target: Tyrosine-protein kinase Lyn (Homo sapiens) (UniProt P07948); conditions: at 0.1 µM; remark: listed apart in the source
[42] = target: Tyrosine-protein kinase Lyn (Homo sapiens) (UniProt P07948); conditions: at 1 µM; remark: listed apart in the source
[43] = target: Tyrosine-protein kinase Mer (Homo sapiens) (UniProt Q12866); conditions: at 0.1 µM
[44] = target: Tyrosine-protein kinase Mer (Homo sapiens) (UniProt Q12866); conditions: at 1 µM
[45] = target: Hepatocyte growth factor receptor (Homo sapiens) (UniProt P08581); conditions: at 0.1 µM
[46] = target: Hepatocyte growth factor receptor (Homo sapiens) (UniProt P08581); conditions: at 1 µM
[47] = target: Muscle, skeletal receptor tyrosine-protein kinase (Homo sapiens) (UniProt O15146); conditions: at 0.1 µM
Muscle, skeletal receptor tyrosine-protein kinase (Homo sapiens), sequence (O15146 whole entry): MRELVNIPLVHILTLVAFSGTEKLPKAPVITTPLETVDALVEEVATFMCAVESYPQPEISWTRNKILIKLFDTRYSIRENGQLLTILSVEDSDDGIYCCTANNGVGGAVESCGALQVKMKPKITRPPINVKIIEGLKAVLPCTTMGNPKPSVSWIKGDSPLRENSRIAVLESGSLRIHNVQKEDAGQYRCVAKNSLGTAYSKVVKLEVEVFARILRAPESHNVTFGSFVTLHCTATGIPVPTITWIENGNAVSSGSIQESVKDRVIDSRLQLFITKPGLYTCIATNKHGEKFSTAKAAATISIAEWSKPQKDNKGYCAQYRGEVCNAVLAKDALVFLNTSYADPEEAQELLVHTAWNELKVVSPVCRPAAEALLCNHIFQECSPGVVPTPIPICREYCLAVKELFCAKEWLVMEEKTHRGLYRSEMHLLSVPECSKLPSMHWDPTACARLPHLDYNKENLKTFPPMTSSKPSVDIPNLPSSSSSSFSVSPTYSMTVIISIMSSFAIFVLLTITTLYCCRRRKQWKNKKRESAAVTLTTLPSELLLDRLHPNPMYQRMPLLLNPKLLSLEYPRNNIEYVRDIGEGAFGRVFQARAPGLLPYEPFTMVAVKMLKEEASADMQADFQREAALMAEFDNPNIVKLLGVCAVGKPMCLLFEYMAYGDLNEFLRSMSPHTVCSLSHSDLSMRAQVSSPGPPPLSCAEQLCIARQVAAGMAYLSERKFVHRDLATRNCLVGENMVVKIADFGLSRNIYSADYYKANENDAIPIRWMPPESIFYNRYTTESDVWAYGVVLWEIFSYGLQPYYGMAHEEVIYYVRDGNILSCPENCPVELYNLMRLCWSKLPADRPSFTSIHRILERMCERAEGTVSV

[48] = target: Muscle, skeletal receptor tyrosine-protein kinase (Homo sapiens) (UniProt O15146); conditions: at 1 µM
[49] = target: Platelet-derived growth factor receptor alpha (Homo sapiens) (UniProt P16234); conditions: at 0.1 µM
[50] = target: Platelet-derived growth factor receptor alpha (Homo sapiens) (UniProt P16234); conditions: at 1 µM
[51] = test system: Platelet-derived growth factor receptor alpha (Homo sapiens), P16234 [D842V]; conditions: at 0.1 µM
[52] = test system: Platelet-derived growth factor receptor alpha (Homo sapiens), P16234 [D842V]; conditions: at 1 µM
[53] = test system: Platelet-derived growth factor receptor alpha (Homo sapiens), P16234 [T674I]; conditions: at 0.1 µM
[54] = test system: Platelet-derived growth factor receptor alpha (Homo sapiens), P16234 [T674I]; conditions: at 1 µM
[55] = test system: Platelet-derived growth factor receptor alpha (Homo sapiens), P16234 [V561D]; conditions: at 0.1 µM
Platelet-derived growth factor receptor alpha (Homo sapiens), P16234 [V561D], sequence (P16234 whole entry V561D): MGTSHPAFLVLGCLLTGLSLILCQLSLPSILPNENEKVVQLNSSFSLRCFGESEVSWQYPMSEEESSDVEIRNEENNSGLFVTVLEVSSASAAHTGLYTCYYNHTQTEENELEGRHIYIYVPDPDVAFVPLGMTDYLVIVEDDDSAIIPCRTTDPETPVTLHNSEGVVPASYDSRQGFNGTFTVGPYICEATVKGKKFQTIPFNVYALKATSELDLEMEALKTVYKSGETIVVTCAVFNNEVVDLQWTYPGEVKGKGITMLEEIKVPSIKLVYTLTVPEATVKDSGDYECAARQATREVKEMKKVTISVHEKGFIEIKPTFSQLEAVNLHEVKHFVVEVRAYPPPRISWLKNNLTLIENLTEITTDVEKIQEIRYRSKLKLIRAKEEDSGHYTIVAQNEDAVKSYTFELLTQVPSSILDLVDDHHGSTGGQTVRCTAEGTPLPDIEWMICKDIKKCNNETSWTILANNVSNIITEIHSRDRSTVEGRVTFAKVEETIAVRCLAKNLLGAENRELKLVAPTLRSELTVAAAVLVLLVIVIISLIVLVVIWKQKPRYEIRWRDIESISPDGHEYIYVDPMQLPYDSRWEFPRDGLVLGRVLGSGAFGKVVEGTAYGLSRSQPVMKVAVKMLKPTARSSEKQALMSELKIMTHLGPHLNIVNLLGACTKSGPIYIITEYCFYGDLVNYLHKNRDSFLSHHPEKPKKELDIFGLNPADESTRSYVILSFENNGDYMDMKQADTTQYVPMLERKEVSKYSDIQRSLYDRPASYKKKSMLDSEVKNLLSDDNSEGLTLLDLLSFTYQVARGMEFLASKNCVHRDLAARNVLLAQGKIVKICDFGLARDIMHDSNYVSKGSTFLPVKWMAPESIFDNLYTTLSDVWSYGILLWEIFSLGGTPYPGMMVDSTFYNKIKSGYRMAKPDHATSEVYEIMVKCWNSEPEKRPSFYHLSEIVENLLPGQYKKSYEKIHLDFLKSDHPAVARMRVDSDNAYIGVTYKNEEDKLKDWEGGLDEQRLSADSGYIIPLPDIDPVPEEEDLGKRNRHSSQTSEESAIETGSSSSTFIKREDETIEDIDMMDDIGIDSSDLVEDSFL

[56] = test system: Platelet-derived growth factor receptor alpha (Homo sapiens), P16234 [V561D]; conditions: at 1 µM

With `CNC(=O)Oc1cc(C)c(/C=C/c2cncc(C(=O)NC)c2)c(C)c1` the inhibition [1] was 3.53%, the inhibition [2] was -6.68% and the inhibition [3] was 2.38%. The inhibition [4] was 3.06%, the inhibition [5] was 4.08% and the inhibition [6] was 28.3%. For the same compound, the inhibition [7] was 4.17%, the inhibition [8] was 32.4% and the inhibition [9] was 14.3%. For the same compound, the inhibition [10] was 51.1%, the inhibition [11] was 6.27% and the inhibition [12] was 6.14%. It also gave an inhibition [13] of 3.13%, an inhibition [14] of 3.08% and an inhibition [15] of 3.12%. The inhibition [16] was 2.02%, the inhibition [17] was 0.99% and the inhibition [18] was 1.69%. The inhibition [19] was 3.98%, the inhibition [20] was -1.5% and the inhibition [21] was 1.67%. It also gave an inhibition [22] of 1.34%, an inhibition [23] of 0.21% and an inhibition [24] of -1.11%. For the same compound, the inhibition [25] was -0.28%, the inhibition [26] was 4.06% and the inhibition [27] was 12.7%. It also gave an inhibition [28] of 63.5%, an inhibition [29] of 4.33% and an inhibition [30] of -0.14%. It also gave an inhibition [31] of 1.64%, an inhibition [32] of -1.04% and an inhibition [33] of 2.06%. For the same compound, the inhibition [34] was 14.4%, the inhibition [35] was 6.81% and the inhibition [36] was 41%. For the same compound, the inhibition [37] was 3.84%, the inhibition [38] was 5.56% and the inhibition [39] was 13.7%. The inhibition [40] was 57.1%, the inhibition [41] was 9.47% and the inhibition [42] was 52.3%. The inhibition [43] was 1.05%, the inhibition [44] was 0.84% and the inhibition [45] was -2.86%. It also gave an inhibition [46] of -0.63%, an inhibition [47] of 1.43% and an inhibition [48] of 4.49%. The inhibition [49] was 12.5%, the inhibition [50] was 42.2% and the inhibition [51] was 2.6%. The inhibition [52] was 13.1%, the inhibition [53] was 3.98% and the inhibition [54] was 4.15%. For the same compound, the inhibition [55] was 13.5% and the inhibition [56] was 52.3%.
